In all, about 190,000 compounds went through this assay and about 4,000 (2.1%) were called active. No stated cut-off is given here; in the data, active means inhibition above about 58%; inactive means the rest, inconclusive results apart; tested in S. cerevisiae. Only a selection was taken, and actives are over-represented in it overall.

The test in a line: growth inhibition of WT strain, primary screen, mitochondrial fusion inhibitor project, WT and mutant strains, chemical genetic (AID 1362). The conditions noted are these: mitochondrial fusion phenotypic screen, at 10 µM.
Setting [1] is: WT strain, growth inhibition, stronger effect = higher value.

A word on the inhibition: it is the relative decrease from the control value, in per cent. With `Cc1ccc(NC(=O)NNC(=O)c2sccc2-n2cccc2)cc1`, the inhibition under setting [1] is -13.1% (inactive) and the inhibition (mutant strain inhibition) was determined as -0.19%.

For the molecule `CC(C)(C)NC(=O)NC(=O)COC(=O)Cc1c(F)cccc1Cl`, the inhibition is, setting by setting: under setting [1], -15.4% (inactive); (mutant strain inhibition) 1.6%.

Regarding `CCOC(=O)C(C)Sc1nc2ccccc2c(=O)n1CC1CCCCC1` (stereo unspecified), the inhibition under setting [1] was 21.8% (inactive) and the inhibition (mutant strain inhibition) is -3.67%.

Turning to `CC(/C=C/c1ccccc1)=N\NC(=O)C1CC1(C)c1ccccc1` (stereo unspecified), the inhibition reads like this: under setting [1], 71.7% (active); (mutant strain inhibition) 59.3%.

Regarding `CCCc1cc(-c2n[nH]c(=S)n2CC)c2ccccc2n1`, the inhibition is, setting by setting: under setting [1], -17.6% (inactive); (mutant strain inhibition) -14.6%.

For the molecule `CCC1(C)Cc2c(sc3[nH]c(=S)n(Cc4ccccc4)c(=O)c23)CO1` (stereo unspecified), the inhibition is 71% (active) under setting [1] and -13.6% (mutant strain inhibition).

As to `O=C(CS(=O)(=O)Cc1ccccc1)Nc1cccnc1`, the inhibition by setting is: under setting [1], 90.1% (active); (mutant strain inhibition) 19.3%.

In the case of `CC(=O)NCC(=O)N(Cc1ccco1)C1(C(=O)NC2CCCC2)CCCCC1`, the inhibition runs as follows: under setting [1], -0.52% (inactive); (mutant strain inhibition) 10.2%.

With `COc1ccc(C(=O)NCC(=O)N/N=C/c2ccc([N+](=O)[O-])s2)cc1OC`, the inhibition reads like this: under setting [1], -4.24% (inactive); (mutant strain inhibition) -9.98%.

Take `Cc1n[nH]c(=O)n1-c1ccc(C(C)C)cc1`: the inhibition runs as follows: under setting [1], -5.29% (inactive); (mutant strain inhibition) -2.69%.

Take `CCSC1=NCCN1C(=O)c1ccc(S(=O)(=O)N(CC)CC)cc1`: the inhibition reads like this: under setting [1], 1.64% (inactive); (mutant strain inhibition) -5.04%.

With `CSc1cccc(NC(=S)N(C(C)C)C(C)c2ccccn2)c1` (stereo unspecified), the inhibition reads like this: under setting [1], 31.2% (inactive); (mutant strain inhibition) 20.5%.

For the molecule `Cc1ccc(NC(=O)c2csc3c2CCCC3)cc1`, the inhibition runs as follows: under setting [1], 11.5% (inactive); (mutant strain inhibition) 21.5%.

Turning to `O=C(c1ccc2c(c1)OCO2)N1CCN(C(=O)c2ccco2)CC1`, the inhibition by setting is: under setting [1], -13.2% (inactive); (mutant strain inhibition) -33.3%.

As to `c1ccc(Nc2nc(N3CCOCC3)c3ccccc3n2)cc1`, the inhibition was 44.7% (inactive) under setting [1] and 45.5% (mutant strain inhibition).

For the molecule `Cc1ccc(C2=Nc3c(ccc4ccccc34)C(c3ccncc3)=NN2)cc1`, the inhibition under setting [1] is 67.9% (active) and the inhibition (mutant strain inhibition) worked out at 45.6%.

For `CC(C)CCn1c(CN(C)Cc2ccccc2)nc2c1c(=O)n(C)c(=O)n2C`, the inhibition runs as follows: under setting [1], 1.88% (inactive); (mutant strain inhibition) 1.47%.

As to `Cc1nnc(CN(C)Cc2cn[nH]c2-c2ccc(-c3ccccc3)cc2)o1`, the inhibition was 6.53% (inactive) under setting [1] and -1.49% (mutant strain inhibition).

On to `CS(=O)(=O)N(Cc1ccccc1Cl)c1ccc(C(=O)NCc2cccnc2)cc1`, for which the inhibition was 1.43% (inactive) under setting [1] and 5.31% (mutant strain inhibition).

As for `CCC(C(=O)OCC(=O)Nc1c(Cl)cc(Cl)cc1Cl)c1ccccc1` (stereo unspecified), the inhibition is 11.1% (inactive) under setting [1] and -9.47% (mutant strain inhibition).

Take `Cc1ccc2cc(C#N)c(NCCNC(=S)NCCCN3CCOCC3)nc2c1`: the inhibition is 10.9% (inactive) under setting [1] and 3.33% (mutant strain inhibition).

On to `COc1ccccc1N1N=C(c2cccs2)CC1c1ccccc1` (stereo unspecified), for which the inhibition runs as follows: under setting [1], 52.7% (inactive); (mutant strain inhibition) 33.7%.

For `CC(CN1CCOCC1)c1ccccc1` (stereo unspecified), the inhibition under setting [1] was -5.68% (inactive) and the inhibition (mutant strain inhibition) was found to be 13.1%.

Regarding `Cc1ccccc1NC(=O)c1ccccc1`, the inhibition is -1% (inactive) under setting [1] and -29.4% (mutant strain inhibition).

On to `Cc1ccc2nc(NCCCNC(=O)c3cnccn3)c(C#N)cc2c1`, for which the inhibition was 90.6% (active) under setting [1] and -2.29% (mutant strain inhibition).

As for `CN1CCCN(C(=O)C2CCCCC2)CC1`, the inhibition was 2.94% (inactive) under setting [1] and -4.71% (mutant strain inhibition).

In the case of `Cc1nnnn1/C(=C\c1ccccc1)C(=O)OCC(=O)N1CC2(C)CC1CC(C)(C)C2` (stereo unspecified), the inhibition runs as follows: under setting [1], 60.3% (active); (mutant strain inhibition) 11.4%.

On to `c1ccc2c(c1)OCC(c1nn3cnnc3s1)O2` (stereo unspecified), for which the inhibition was 15.5% (inactive) under setting [1] and 14.4% (mutant strain inhibition).

Turning to `S=C(NCc1ccc(Cl)cc1)NC12CC3CC(CC(C3)C1)C2`, the inhibition reads like this: under setting [1], -4.06% (inactive); (mutant strain inhibition) 3.59%.

`CCN(CC)CC(=O)Nc1sc2c(c1C(=O)c1ccccc1C)CCC2`: the inhibition under setting [1] was 56.7% (inactive) and the inhibition (mutant strain inhibition) turned out to be 9.28%.

In the case of `O=C(CO/N=C/c1ccc(OC(F)F)cc1)NCc1ccc(F)cc1`, the inhibition runs as follows: under setting [1], 16.7% (inactive); (mutant strain inhibition) 27%.

Take `Cc1cc(C(=O)CCl)c(C)n1CC1COc2ccccc2O1` (stereo unspecified): the inhibition is 7.72% (inactive) under setting [1] and 25.4% (mutant strain inhibition).

As to `COCCNC(=S)N(Cc1cccnc1)Cc1ccc(OC)c(OC)c1`, the inhibition reads like this: under setting [1], 0.04% (inactive); (mutant strain inhibition) 0%.

`COc1cccc(CC2(CO)CCN(Cc3cnc(-c4cccc(C)c4)nc3)CC2)c1`: the inhibition under setting [1] was -0.71% (inactive) and the inhibition (mutant strain inhibition) was -25.4%.

Turning to `CC(c1ccco1)N(C(=O)COc1ccccc1[N+](=O)[O-])c1ccccn1` (stereo unspecified), the inhibition runs as follows: under setting [1], 70.6% (active); (mutant strain inhibition) 2.58%.

As to `Cc1ccc(C(=O)N2CCN(S(=O)(=O)N3CCOCC3)CC2)cc1`, the inhibition under setting [1] is 8.87% (inactive) and the inhibition (mutant strain inhibition) is 9.09%.

On to `O=C(Nc1ccc(NC(=O)c2ccco2)c(Cl)c1)c1cccc([N+](=O)[O-])c1`, for which the inhibition runs as follows: under setting [1], 2.21% (inactive); (mutant strain inhibition) 16.7%.

On to `COc1ccc(N2CCN(CCNC(=O)c3nnc(Cc4c(F)cccc4Cl)o3)CC2)cc1`, for which the inhibition under setting [1] was 82.5% (active) and the inhibition (mutant strain inhibition) is -0.13%.

On to `CC1(c2cccc([N+](=O)[O-])c2)CC(C)(C)N(C(=O)c2ccccc2)c2ccccc21` (stereo unspecified), for which the inhibition by setting is: under setting [1], 75.8% (active); (mutant strain inhibition) 33.1%.

`CC(=O)NC(Cc1ccccc1)C(=O)NC1CCN(c2ncccc2[N+](=O)[O-])CC1` (stereo unspecified): the inhibition under setting [1] is 6.05% (inactive) and the inhibition (mutant strain inhibition) amounted to 4.93%.

As to `Brc1ccc2nc(N3CCCC3)sc2c1`, the inhibition is, setting by setting: under setting [1], 14.9% (inactive); (mutant strain inhibition) 19.6%.

On to `CSCCC(=O)N1CCCC(CNC(=O)c2ccccc2Cl)C1` (stereo unspecified), for which the inhibition was 0.33% (inactive) under setting [1] and -1.81% (mutant strain inhibition).

As to `COc1ccc(C2CC(=O)Nc3sc(=N)c4c(N)c(C#N)c(N)nc4c32)cc1OC` (stereo unspecified), the inhibition is, setting by setting: under setting [1], -16.8% (inactive); (mutant strain inhibition) -4.44%.

For the origin of these results see PubChem BioAssay AID1362 (SRMLSC, 2008).
